# p53 reactivator – mutant p53 re-activation in reporter cells | Potency, µM (titrated, usually from 92.2 µM), inactives show at the top dose activity change, positive = activation, actives largely listed as activators | AID 504706 | 320,000 tested, 0.063% active | H1299 p53-A138V BP100-luciferase reporter, luminescence, 24 h; also: potency is read from the fitted curve at half-maximal effect; % of control where 0% means no effect; nearly all actives have a fitted effect of over 45% in size
#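 H1299 (p53-null), stable ts p53-A138V + BP100-Luc; 1000 cells/well, Opti-MEM/10% FBS; cpd 4 pt, 1:5; 24 h, 37 deg C, 5% CO2; detection reagent 10 min RT; luminescence.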
# S-ASM inh – human S-ASM enzyme inhibition; placental ASM, HMU-PC fluorogenic substrate, 60 min; Potency, µM (highest dose often 57.5 µM), without a hit: at the top dose activity change, negative = inhibition, actives largely listed as inhibitors; 340,000 tested, 0.006% active; also: potency is read from the fitted curve at half-maximal effect
#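 qHTS format. ASM enzyme prepared from human placenta hydrolyses the fluorogenic substrate HMU-PC0 (9 uM final) over 60 min at 37 °C after a 10 min compound preincubation.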
# Mm-Cpn inhibitor – inhibitors of Methanococcus maripaludis chaperonin TRiC (MmCpn); purified Mm-Cpn ATPase, ADP Transcreener TR-FRET; 330,000 tested, 0.031% active; Potency, µM (titrated, usually from 76.9 µM), for the others: at the top dose activity, negative = inhibition, hits mostly inhibitors; also: potency is read from the fitted curve at half-maximal effect; % is scaled to controls: 0 for no effect and ±100 for the full control effect; nearly all actives have a fitted effect of over 80% in size
#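 25 nM Mm-CPN + cpd, 10 min 37°C; + 10 uM ATP, 30 min 37°C; buffer 30 mM Tris pH 7.4, 100 mM KCl, 5 mM MgCl2, 1 mM DTT; Transcreener ADP HTRF detection 30 min RT.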
# ALOX12 inh – blocks human arachidonate 12S-lipoxygenase; P18054; purified 12hLO, xylenol orange hydroperoxide absorbance; Potency, µM (top dose mostly 108 µM), for the others: top-dose activity change, negative = inhibition, most hits filed as inhibitors; AID 1671190; 580,000 tested, 1.1% active; also: potency is read from the fitted curve at half-maximal effect; % is scaled to controls: 0 for no effect and ±100 for the full control effect
# Target sequence (P18054 whole entry, looked up): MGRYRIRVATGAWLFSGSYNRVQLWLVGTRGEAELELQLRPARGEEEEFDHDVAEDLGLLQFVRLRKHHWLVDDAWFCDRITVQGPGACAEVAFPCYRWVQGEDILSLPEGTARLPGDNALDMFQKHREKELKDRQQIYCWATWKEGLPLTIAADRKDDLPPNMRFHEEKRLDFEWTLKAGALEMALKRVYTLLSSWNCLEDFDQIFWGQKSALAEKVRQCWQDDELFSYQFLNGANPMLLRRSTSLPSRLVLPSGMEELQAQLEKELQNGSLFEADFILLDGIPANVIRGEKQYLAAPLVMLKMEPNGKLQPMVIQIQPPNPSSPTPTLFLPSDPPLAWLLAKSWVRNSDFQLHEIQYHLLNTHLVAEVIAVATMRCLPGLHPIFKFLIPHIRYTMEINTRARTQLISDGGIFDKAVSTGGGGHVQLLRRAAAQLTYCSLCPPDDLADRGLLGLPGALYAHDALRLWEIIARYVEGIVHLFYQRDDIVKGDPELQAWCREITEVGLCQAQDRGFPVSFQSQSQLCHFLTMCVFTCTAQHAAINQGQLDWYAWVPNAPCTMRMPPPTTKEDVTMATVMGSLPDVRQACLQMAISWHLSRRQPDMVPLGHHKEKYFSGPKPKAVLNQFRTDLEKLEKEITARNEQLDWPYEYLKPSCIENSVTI
#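 Purified human 12hLO (150 nM final) in 25 mM Hepes, 0.01% Triton X-100, pH 7.0 was preincubated 15 min at room temperature with compound. Then 40 uM arachidonic acid was added, 30 min. Hydroperoxide was read by Fe-XO absorbance ratio 573/405 nm.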
# PINK1 expr mod – changes PINK1 expression | PINK1 immunofluorescence, high-content cytometry, 24 h | Potency, µM (top dose mostly 76.6 µM), for the others: top-dose activation (PINK1 increase), most hits filed as activators | 410,000 tested, 0.2% active | AID 624263; active = well fitted activation curve with a large enough effect; inconclusive = small, poorly fitted or top-dose-only effect; cell line not stated here; also: potency is read from the fitted curve at half-maximal effect; % of control where 0% means no effect; nearly all actives have a fitted effect of over 65% in size
#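 Readout is PINK1 immunofluorescence, quantified alongside mitochondrial, cell and nuclear markers by laser-scanning microplate cytometry. Cells from a stable line were exposed to compound titrations (5 concentrations) for 24 hours, with CCCP controls.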
# CCT chaperon mod – modulators of cytosolic chaperonin (CCT/TRiC) activity; purified chaperonin ATPase assay, HTRF ADP detection, 30 min; activity change, % (no concentration beside the values), hits read low; 360,000 tested, 0.3% active; in the data active = activity change below about -30%; also: % is scaled to controls: 0 for no effect and ±100 for the full control effect
#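 Nucleotide hydrolysis assay: TRiC at 20–40 nM final (set by batch activity) with 10 uM ATP, 30 min at 37 °C, in presence of 76 uM compound. Detection by competitive ADP HTRF, 30 min ambient.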
# Numbers without * were called inactive; ? = inconclusive; · = no result shown; ! = not active in a repeat; [ ] = dose if it differs, or a comment. In the library only some 1.4% were active in any assay of this set; here they are far more common. Unless noted, calls follow the shape of the dose curve; as a rule, active = well fitted curve in the direction sought with a large enough effect; inconclusive = small, poorly fitted or top-dose-only effect, or another doubt; inactive = no such curve, though single readings can be large; an effect the other way counts as inactive or inconclusive.
SMILES,p53 reactivator,S-ASM inh,Mm-Cpn inhibitor,ALOX12 inh,PINK1 expr mod,CCT chaperon mod
C=CCn1c(SCC(=O)N2CCOCC2)nnc1C(C)NC(=O)c1ccccc1 (configuration not stated),4.7%,8.4%,2.4%,-6.1%,0.3%,-47.5*
COc1ccc(CNc2ncnc3c2CN(c2ccc(Cl)cc2)C(=O)N(C)C3)cc1,·,·,·,-11.8%,·,·
CC(NC(=O)C1CCN(c2cc(C(F)(F)F)ncn2)CC1)c1ccccc1 (configuration not stated),·,·,·,44.7µM*,·,·
CC(=O)N1CCC2(CC1)Oc1ccc(Br)cc1C1CC(c3ccncc3)=NN12 (configuration not stated),·,·,·,13.4%,·,·
CC(=O)NC1(C)CCN(Cc2cnc(-c3ccccc3OCc3ccccc3)s2)CC1,·,·,·,8.91µM*,·,·
CCc1ccc(N2C=C(C(=O)OC)C(c3ccccc3F)C(C#N)=C2N)cc1 (configuration not stated),·,·,·,44.7µM*,·,·
CN(CCc1ccccc1)c1cc2c(c3c1ccn3C)C1CCC2C1 (configuration not stated),·,·,·,44.7µM*,7.5%,0.7
O=C(CCN1C(=O)/C(=C/c2ccccc2Cl)SC1=S)N1CCOCC1,15.8µM*,-3.7%,1.0%,-8.8%,-0.1%,-2.3
Cc1c2cnn(CC(=O)Nc3c(F)c(F)cc(F)c3F)c(=O)c2c(C)n1Cc1ccccc1F,3.2%,-2.5%,-1.4%,20µM*,0.6%,-27.5
N#CC(Cc1cccnc1)C(=O)Nc1cc(Cl)ccc1Cl (configuration not stated),·,·,·,-0.7%,·,·
Cc1ccc(N2CC(C(=O)NCC3CCCO3)CC2=O)cc1Cl (configuration not stated),1.3%,0.5%,1.3%,3.1%,-1.9%,-143.4*
Cc1nc(CN2CCN(C(=O)NCCc3ccccn3)CC2)cs1,·,·,·,28.8%,·,·
Cc1ccc(CN=Cc2[nH]c3ccc(Br)c(Cl)c3c2O)cc1,2.5%,-13.6%,-1.9%,?,11.2µM*,-1.4
COc1ccc(CCCC(=O)NC2CCCCC2C)c(C)c1 (configuration not stated),-2.8%,6.1%,0.8%,8.91µM*,3.2%[38.3 µM],-5.2
O=C(O)c1ccc(/C=C/C(=O)c2ccco2)cc1,·,·,·,-25.8%,·,·
C/C(=N\Nc1cccc(Cl)c1)c1ccncc1,-0.6%,-3.9%,-0.8%,17.8µM*,2.0%,-9.2
Cc1ccc(N2CC(C(=O)NC3CC3)CC2=O)cc1Cl (configuration not stated),1.9%,-8.5%,2.6%,5.1%,-0.6%,1.3
COc1ccc(OCC(=O)Nc2sc3c(c2C(=O)NCC2CCCO2)CCC3)cc1 (configuration not stated),0.4%,-12.9%,-6.1%,1.4%,11.2µM*,0.6
O=C(c1ccc(Cl)cc1Cl)N1CCN(c2ccccn2)CC1,-59.4%,1.6%,1.4%,-11.9%,0.6%,-33.0*
COc1ccc(C(CC(=O)O)NC(=O)c2ccc(C(C)(C)C)cc2)cc1 (configuration not stated),·,·,·,3.0%,·,·
CCCc1ccc(C(=O)COC(=O)CNC(=O)c2ccc(C)cc2)cc1,·,·,·,-11.1%,·,·
CCCCSc1oc(-c2ccco2)nc1S(=O)(=O)c1ccc(F)cc1,·,·,·,7.94µM*,·,·
CCCc1cc(=O)oc2c(C)c(OC(C)C(=O)NCCCn3ccnc3)ccc12 (configuration not stated),·,·,·,64.2%,·,·
CN1c2cc(C(=O)N3CCN(c4cccc(Cl)c4)CC3)ccc2C(=O)N2CCCCC21 (configuration not stated),·,·,·,-10.5%,·,·
CN(Cc1ccco1)c1ncnc2ccc(-c3ccccc3Cl)cc12,-8.6%,-6.0%,-0.9%,28.2µM*!,3.1%,·
SMILES,p53 reactivator,S-ASM inh,Mm-Cpn inhibitor,ALOX12 inh,PINK1 expr mod,CCT chaperon mod
O=C(O)COc1ccccc1-c1ccccc1,-1.4%,8.3%,0.9%,10.1%,0.2%,-0.3
Cc1ccc(NC(=S)NCCc2c[nH]c3ccccc23)cc1,3.5%,-7.7%,-2.0%,?,-0.2%,2.5
NNc1nc2c(F)cccc2s1,?,2.3%,0.3%,?,4.8%,1.3
O=[N+]([O-])c1ccc(O)c(NC(=S)Nc2ccccc2)c1,20.8%,-6.2%,-2.8%,-22.0%,0.9%,-0.6
Clc1ccc(SCCOCCN2CCCCCC2)cc1,33.0%,3.0%,0.8%,0.562µM*,0.2%,0.6
COC(=O)c1ccc(NC(=S)NC(=O)C2CCC2)cc1,11.7%,-2.5%,0.3%,?,0.3%,0.4
Cc1oc2cc(OCC(=O)N[C@H](C)C(=O)O)ccc2c(=O)c1-c1ccc(Cl)cc1,·,·,·,-18.1%,·,·
Cc1noc(/C=C\c2ccc(S(=O)(=O)N3CCOCC3)cc2)c1NC(=O)C1CC1,·,·,·,-1.0%,·,·
Cc1ccc(C=NNC(=O)c2cc(-c3cccnc3)nc3ccccc23)o1,3.5%,-2.6%,0.3%,10µM*,8.2%,-3.3
CN(CC(=O)Nc1ccc(Cl)cc1)C(=O)c1ccc(S(=O)(=O)Nc2ccccc2)cc1,-7.3%,-4.0%,1.5%,-17.7%,-4.1%,-1.1
Cc1cccc(/C=C/c2nc3ccccc3c(=O)n2-c2ccc(C(=O)O)cc2)c1,·,·,·,-1.0%,·,·
Cc1cc([N+](=O)[O-])nn1CCCC(=O)Nc1sc2c(c1C(N)=O)CCCC2,17.4%,-5.2%,0.7%,44.7µM*,4.2%,-7.9
O=[N+]([O-])c1ccc(NNC(=S)Nc2ccccc2)cc1,24.0%,-4.0%,-0.1%,·,14.1µM*,-1.3
CC(C)c1ccc(CN2CCC(C)(Oc3ccc(Cl)cc3)C2)cc1 (configuration not stated),·,·,·,?,?,0.9
Cc1ccc(-c2n[nH]c(=S)n2/N=C/c2ccc(C)s2)cc1,1.9%,-4.0%,-0.6%,15.8µM*,5.9%,-4.3
CC(C)Cn1cc(NC(=O)Nc2cccc(C(F)(F)F)c2)c2ccccc2c1=O,·,·,·,7.08µM*,?,·
Cc1cc(Cl)ccc1NC(=S)NCc1cccs1,?,-0.9%,-0.4%,?,-1.5%,0.2
CCn1nc(C(=O)OC2CCCCC2)c2ccccc2c1=O,·,·,·,-8.3%,·,·
CCC(C)NC(=O)C1=Cc2sc3c(c2CS1)CCCC3 (configuration not stated),·,·,·,14.1µM*,·,·
COc1ccc(/C(C)=N/NC(=S)NCCc2ccccc2)cc1,9.9%,-9.5%,2.7%,0.0%,-0.4%,0.5
O=C(CSc1ncnc2ccccc12)Nc1cccc2ccccc12,·,·,·,-28.2%,·,·
CCOc1cc(C2CC(=O)N3CN(c4ccccc4)CSC3=C2C#N)cc(Br)c1O (configuration not stated),·,·,·,1.78µM*,·,·
Cc1cc(Br)ccc1NC(=O)CNC(=O)CCc1ncc(-c2ccccc2F)o1,·,·,·,-24.9%,·,·
CN(C)CCCN(C(=O)COc1ccc(Cl)cc1)c1nc2cc3c(cc2s1)OCO3,29.8%,-12.8%,1.1%,?,-1.9%,-35.1*
